Test results taken from PubChem BioAssay AID602314 (ICCB-Longwood Screening Facility, Harvard Medical School, 2012).
The campaign covered roughly 84,000 compounds. About 110 (0.13%) were called active. Many of the other results were omitted from the sample, so actives are more common in it than they were. A number with no mark means an inactive call. No stated cut-off is given here; in the data, active means inhibition above about 30% (passing the limit was not always enough); inactive means the rest.

What follows are molecules tested on MgrA (MarR family transcriptional regulator), Staphylococcus aureus Newman (assay: S. aureus MgrA activity modulators, primary screen, biochemical, S. aureus Newman, fluorescence polarization (AID 602314;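 further: 0% = protein plus DNA without compound and 100% = DNA alone without protein; higher means less MgrA bound to DNA so lower polarization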)). Details: MgrA-DNA binding, stronger effect = higher value, concentration not given here.

**Q.** With N#CC(=C1C(=O)c2ccccc2C1=O)c1nc2ccccc2[nH]1 as the molecule, how does the inhibition read?
**A.** 59.7% (active)

**Q.** For O=C(c1cnn2c(C(F)F)cc(-c3ccccc3)nc12)N1CCCC1, which inhibition is on record?
**A.** -0.35%

**Q.** CCOC(=O)c1sc(NC(=O)c2sc3ccccc3c2Cl)nc1-c1ccccc1 was tested. Which inhibition did it give?
**A.** -3.1%

**Q.** With Cn1c(SCC(=O)NCc2ccc(Cl)cc2)nnc1-c1ccc(Cl)cc1 as the molecule, how does the inhibition read?
**A.** -0.25%

**Q.** With CCOC(=O)c1sc(SC)c2c1CC(c1ccc(C)cc1)CC2=O (stereo unspecified) as the molecule, how does the inhibition read?
**A.** -0.2%

**Q.** For O=C(Nc1ccccc1)OCC12COC(c3ccccc3)N1C(c1ccccc1)OC2 (stereo unspecified), which inhibition is on record?
**A.** -1.5%

**Q.** For CCn1c(=O)c2ccccc2n(CC(=O)c2ccc(C)cc2)c1=O, which inhibition is on record?
**A.** -1.25%

**Q.** With O=C1C(Nc2ccc(O)cc2)=C(n2nnc3ccccc32)C(=O)c2ccccc21 as the molecule, how does the inhibition read?
**A.** -0.3%

**Q.** How did the inhibition turn out when O=C(Nc1cccc2ccccc12)NC1CC1 was run?
**A.** 1.3%

**Q.** NCC1(N2CCCCC2)CCCCC1 was tested. Which inhibition did it give?
**A.** -1.35%

**Q.** With CSc1ncc(Br)c(C(=O)O)n1 as the molecule, how does the inhibition read?
**A.** -4.9%

**Q.** With Cc1onc(-c2ccccc2)c1C(=O)N=C(N)c1ccc(Cl)cc1 as the molecule, how does the inhibition read?
**A.** -1.9%

**Q.** For NC(=O)c1c(NC(=O)c2ccccc2)sc2c1CCCC2, which inhibition is on record?
**A.** 0.05%

**Q.** COc1cc(C=Nc2ccc3[nH]c(=O)[nH]c3c2)ccc1OC(C)=O was tested. Which inhibition did it give?
**A.** 0.05%

**Q.** With CC1CCCN(c2ncccc2C(=O)NCC2CCCO2)C1 (stereo unspecified) as the molecule, how does the inhibition read?
**A.** 1.1%

**Q.** c1ccc(NC2CCCCC2)cc1 was tested. Which inhibition did it give?
**A.** -1.2%

**Q.** How did the inhibition turn out when CCN(CC)CCCN1C(=O)C2C3C=CC(C2C1=O)C1C2C(=O)N(CCCN(CC)CC)C(=O)C2C31 (stereo unspecified) was run?
**A.** 0.8%

**Q.** For CCN(C(=O)c1cccs1)c1cccc2ccccc12, which inhibition is on record?
**A.** -1.8%

**Q.** With COc1cccc(CNn2cn[nH]c2=S)c1OCc1ccccc1 as the molecule, how does the inhibition read?
**A.** 0.8%

**Q.** Which inhibition does the source give for O=C1/C(=C\c2cccs2)SC(=S)N1CCCC(=O)N1CCCc2ccccc21 here?
**A.** 2.75%

**Q.** Which inhibition does the source give for CCOCCOC(=O)C1=C(C)NC2=C(C(=O)CC(c3ccccc3)C2)C1c1cc2c(cc1Br)OCO2 (stereo unspecified) here?
**A.** -2.9%

**Q.** For CC1(C)COC(c2cccc(C#N)c2)OC1, which inhibition is on record?
**A.** -1.45%

**Q.** With CCCn1nnnc1NC(=S)NC(=O)c1cc2ccccc2o1 as the molecule, how does the inhibition read?
**A.** 3.35%

**Q.** How did the inhibition turn out when CS(=O)(=O)c1nc2ccccc2[nH]1 was run?
**A.** -4.3%

**Q.** Which inhibition does the source give for CCOc1cc2c(cc1/C=C(\C#N)c1ccc(C(F)(F)F)cc1)OCO2 here?
**A.** 1.15%

**Q.** O=C(NC1CCCCNC1=O)c1ccc(N2CCOCC2)nc1 (stereo unspecified) was tested. Which inhibition did it give?
**A.** -0.3%

**Q.** With COc1ccc(C)c2c1CCCC2=O as the molecule, how does the inhibition read?
**A.** -1.4%

**Q.** With CCC(NC(=O)Nc1cc(C)cc(C)c1)c1c(-n2cccc2)sc2c1CCN(CC)C2 (stereo unspecified) as the molecule, how does the inhibition read?
**A.** 1%

**Q.** Cc1ccc(-c2nn(CCC(=O)Nc3cccc(C(F)(F)F)c3)c(=O)c3ccccc23)cc1 was tested. Which inhibition did it give?
**A.** 0.65%

**Q.** O=C(c1cc(-c2ccccc2)c(C(F)(F)F)s1)N1CCCC1 was tested. Which inhibition did it give?
**A.** -2.9%

**Q.** CC(C)=CC(=O)Nc1nc2ccc(C)cc2s1 was tested. Which inhibition did it give?
**A.** 5.35%

**Q.** How did the inhibition turn out when COc1ccc(Cl)c2c1NC(c1ccncc1)C1CC=CC21 (stereo unspecified) was run?
**A.** 0%

**Q.** With COc1ccc(C(=O)COC2=C(C#N)C3(CCCC3)C(C#N)C(=S)N2)cc1OC (stereo unspecified) as the molecule, how does the inhibition read?
**A.** -1.5%

**Q.** For O=c1oc(Nc2ccc(C(F)(F)F)cc2)nc2ccccc12, which inhibition is on record?
**A.** 0.2%

**Q.** For N=Cc1c(O)n(-c2ccccc2)c2ccccc12, which inhibition is on record?
**A.** 4.8%

**Q.** N#CCc1ccc(OCc2ccc(Cl)c(Cl)c2)cc1 was tested. Which inhibition did it give?
**A.** -1.9%

**Q.** For COC(=O)c1cccnc1NC(=S)NC(C)C, which inhibition is on record?
**A.** 3.15%

**Q.** NC(=O)c1ccccc1N=Cc1ccc2ccccc2c1 was tested. Which inhibition did it give?
**A.** -2.2%

**Q.** OCC(O)CN(c1ccccc1)c1ccccc1 (stereo unspecified) was tested. Which inhibition did it give?
**A.** -1.8%

**Q.** How did the inhibition turn out when O=S(=O)(c1ccc(Br)s1)N1CCCC1 was run?
**A.** 2.65%

**Q.** With COc1ccc(NC(=O)Nc2ccc(N3CCOCC3)cc2)cc1 as the molecule, how does the inhibition read?
**A.** -0.2%
